# From PubChem BioAssay (NCATS)
# Inconclusive results are not listed. Entries that show only a call come without a potency. A number with no mark means an inactive call. Activity calls are given as the source filed them. Calls come from the whole dose curve; as a rule, active = well fitted curve in the direction sought with a large enough effect; inconclusive = small, poorly fitted or top-dose-only effect, or another doubt; inactive = no such curve, though single readings can be large; an effect the other way counts as inactive or inconclusive. Where a SMILES comes first, the peptide text is derived from it.
# Legend:
# [1] = target: Calcium and integrin-binding protein 1 (Homo sapiens) (UniProt Q99828); assay: Primary qHTS for Identification of Calcium Integrin Binding Protein 1 (CIB1) Competitor (AID 1508620);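 note: GST tagged CIB1 binding a fluorescein labelled alphaIIb integrin peptide tracer; top concentration of the series differs between compounds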
# Sequence of Calcium and integrin-binding protein 1 (Homo sapiens) (Q99828 whole entry, looked up): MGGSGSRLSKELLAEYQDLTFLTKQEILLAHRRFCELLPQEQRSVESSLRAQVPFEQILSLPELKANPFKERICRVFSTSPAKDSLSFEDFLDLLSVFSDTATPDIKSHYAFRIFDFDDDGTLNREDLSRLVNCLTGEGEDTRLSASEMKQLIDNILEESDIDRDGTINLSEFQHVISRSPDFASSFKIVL
# Procedure, shortened: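 CIB1-GST (1 uM final) and compound incubated 15 min at room temperature before adding FITC-alphaIIb peptide tracer (100 nM final). Competition for binding read by fluorescence polarization (ex 480, em 540) after another 15 min at room temperature.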
# [2] = Primary qHTS for inhibitors of nuclear receptor binding SET domain protein 2 (NSD2) in an isogenic RCH-ACV NSD2 p.E1099K mutant (9B) (AID 1645876); note: nearly all actives have a fitted effect of over 70% in size
# [3] = Primary qHTS for inhibitors of nuclear receptor binding SET domain protein 2 (NSD2) in an RCH-ACV wild type WT cells (2C) (AID 1645877); note: nearly all actives have a fitted effect of over 70% in size; note: potency is the fitted concentration of half-maximal effect
compound,measurement,setting,value
COC(=O)C1=CO[C@@H](O[C@@H]2O[C@H](CO)[C@@H](O)[C@H](O)[C@H]2O)[C@@H]2C(CO)=CC[C@H]12,Potency,[1],inactive
same,Potency,[2],inactive
same,Potency,[3],inactive
C=CCc1cc(OC)c(OC(C)C(O)c2ccc(O)c(OC)c2)c(OC)c1 (stereo unspecified),Potency,[1],inactive
same,Potency,[2],inactive
same,Potency,[3],inactive
C/C=C/C(=O)OC1/C=C/C(O)C(OC(C)=O)CCC(=O)OC1C (stereo unspecified),Potency,[1],inactive
same,Potency,[2],inactive
same,Potency,[3],inactive
COc1cc(C(CO)CO[C@@H]2O[C@H](CO)[C@@H](O)[C@H](O)[C@H]2O)ccc1O (stereo partly specified),Potency,[1],inactive
same,Potency,[2],inactive
same,Potency,[3],inactive
COc1ccc(/C=C/C(=O)O[C@@H]2[C@@H](O[C@@H]3O[C@H](CO)[C@@H](O)[C@H](O)[C@H]3O)[C@@H](O)[C@H](O[C@H]3C4C=CO[C@@H](O[C@@H]5O[C@H](CO)[C@@H](O)[C@H](O)[C@H]5O)C4[C@@]4(CO)O[C@@H]34)O[C@H]2C)cc1 (stereo partly specified),Potency,[1],inactive
same,"activity change, negative = viability loss",[2],-15.4% [at 9.23 µM]
same,"activity change, negative = cell killing",[3],-20.7% [at 9.23 µM]
CC1=CCC[C@@H]2[C@@](C)(CCc3ccoc3)[C@H](C(=O)O)CC[C@@]12C,Potency,[1],inactive
same,Potency,[2],inactive
same,Potency,[3],inactive
C[C@@H]1O[C@@H](O[C@H]2[C@H](OC(=O)[C@]34CCC(C)(C)C[C@H]3C3=CCC5[C@@]6(C)C[C@@H](O)[C@@H](O)[C@@](C)(CO)C6[C@H](O)C[C@@]5(C)[C@]3(C)CC4)OC[C@H](O)[C@@H]2O)[C@H](O)[C@H](O)[C@H]1O[C@@H]1OC[C@@H](O)[C@H](O[C@H]2O[C@H](C)[C@@H](O)[C@H](O)[C@@H]2O)[C@H]1O (stereo partly specified),Potency,[1],inactive
same,"activity change, negative = viability loss",[2],-2.76% [at 9.23 µM]
same,"activity change, negative = cell killing",[3],-1.27% [at 9.23 µM]
CCC(C)C(=O)OC[C@H]1O[C@H](O[C@H]2O[C@H](CO)[C@@H](O)[C@H](O)[C@H]2O)[C@H](O)[C@@H](O)[C@@H]1O (stereo partly specified),Potency,[1],inactive
same,Potency,[2],inactive
same,Potency,[3],inactive
C/C=C/C=C/C=C/C(=O)N(C)C(C(=O)NC(C)C(=O)N1CCCC1C(N)=O)C(C)C (stereo unspecified),Potency,[1],inactive
same,Potency,[2],inactive
same,Potency,[3],inactive
C=C(C)[C@@H]1CC[C@]2(C)CC[C@]3(C)C(CCC4[C@@]5(C)CC[C@H](O)C(C)(C)C5CC[C@]43C)C12 (stereo partly specified),Potency,[1],inactive
same,Potency,[2],inactive
same,Potency,[3],inactive
Cc1cc(O[C@@H]2O[C@H](COC(=O)CC(=O)O)[C@@H](O)[C@H](O)[C@H]2O)c(C(C)C)cc1O,Potency,[1],inactive
same,Potency,[2],inactive
same,Potency,[3],inactive
CC(C)=CCC[C@](C)(O[C@@H]1O[C@H](CO[C@@H]2O[C@@H](CO)[C@H](O)[C@H]2O[C@@H]2OC[C@@H](O)[C@H](O)[C@H]2O)[C@@H](O)[C@H](O)[C@H]1O)[C@H]1CC[C@]2(C)[C@@H]1[C@H](O)CC1[C@@]3(C)CC[C@H](O[C@@H]4O[C@H](CO)[C@@H](O)[C@H](O)[C@H]4O[C@@H]4O[C@H](CO)[C@@H](O)[C@H](O)[C@H]4O)C(C)(C)C3CC[C@]12C (stereo partly specified),"activity change, negative = inhibition",[1],-3.93% [at 12.4 µM]
same,"activity change, negative = viability loss",[2],-9.17% [at 9.23 µM]
same,"activity change, negative = cell killing",[3],-15.6% [at 9.23 µM]
CC1(O)CCC2C(C3C1CCC3(C)O)C2(C)C (stereo unspecified),Potency,[1],inactive
same,Potency,[2],inactive
same,Potency,[3],inactive
COC(=O)C1=COC(OC2OC(CO)C(O)C(O)C2O)C2C(C)CC(=O)C12O (stereo unspecified),Potency,[1],inactive
same,Potency,[2],inactive
same,Potency,[3],inactive
COc1cc(C(=O)OC[C@@]2(O)CO[C@@H](O[C@H]3[C@H](Oc4ccc(O)cc4)O[C@H](CO)[C@@H](O)[C@@H]3O)[C@@H]2O)cc(OC)c1O,Potency,[1],inactive
same,Potency,[2],inactive
same,Potency,[3],inactive
CC1=C2CC(=O)C(C)CC/C=C(\C)CC2(O)OC1=O (stereo unspecified),Potency,[1],inactive
same,Potency,[2],inactive
same,Potency,[3],inactive
COc1ccc(/C=C/C(=O)N2CCCC2)cc1,Potency,[1],inactive
same,Potency,[2],inactive
same,Potency,[3],inactive
CC(C)(OC1OC(CO)C(O)C(O)C1O)C1CCC(O)(CO)C2CC(=O)C(C)(O)C2C1 (stereo unspecified),Potency,[1],inactive
same,Potency,[2],inactive
same,Potency,[3],inactive
CC(C)C1NC(=O)CNC(=O)C2CCCN2C(=O)C(Cc2c[nH]c3ccccc23)NC(=O)CNC(=O)C(Cc2ccc(O)cc2)NC(=O)CNC1=O (stereo unspecified) (cyclo(GVGYGWP); configuration not given here),Potency,[1],inactive
same,Potency,[2],inactive
same,Potency,[3],inactive
O=C(O)C(Cc1ccccc1)NC(=O)C1CCCN1 (stereo not drawn) (H-Pro-Phe-OH; configuration not given here),Potency,[1],inactive
same,Potency,[2],inactive
same,Potency,[3],inactive
O=C(O)c1ccncc1Nc1nn(CCN2CCC(F)(F)CC2)c2ccc(F)cc12,Potency,[1],inactive
same,Potency,[2],inactive
same,Potency,[3],inactive
CC1C(=O)OCC2=CC[N+]3([O-])CCC(OC(=O)C(C)(O)C1(C)O)C23 (stereo unspecified),Potency,[1],inactive
same,Potency,[2],inactive
same,Potency,[3],inactive
C[C@]12CC/C(=N\OCC(=O)O)C=C1CC[C@@H]1[C@@H]2[C@@H](O)C[C@@]2(C)[C@H]1CC[C@]2(O)C(=O)CO,Potency,[1],inactive
same,Potency,[2],inactive
same,Potency,[3],9.16 µM (active)
C[C@]1(O)CC[C@@H]2C(C(=O)O)=CO[C@@H](O[C@@H]3O[C@H](COC(=O)/C=C/c4ccc(O)c(O)c4)[C@@H](O)[C@H](O)[C@H]3O)[C@@H]21,Potency,[1],inactive
same,Potency,[2],inactive
same,Potency,[3],inactive
C[C@@H](CC[C@@H]1[C@@]2(C)CCCC(C)(C)C2CC[C@@]1(C)O)CC(=O)O (stereo partly specified),Potency,[1],inactive
same,Potency,[2],inactive
same,Potency,[3],inactive
CC1=C[C@@H]2[C@H]3[C@@H]4O[C@@](C)(CC[C@H]4O)[C@H]3CC(=O)[C@]23C(=O)N[C@@H](CC(C)C)[C@@H]3[C@@H]1C,Potency,[1],inactive
same,Potency,[2],inactive
same,Potency,[3],inactive
C=C(COC(=O)C(C)C)C1Oc2cc(C(C)=O)ccc2C1OC(=O)C(C)C (stereo unspecified),Potency,[1],inactive
same,Potency,[2],inactive
same,Potency,[3],inactive
COc1cc(O)c2c(c1)C1(OC2=O)C(C)=CC(=O)C1O (stereo unspecified),Potency,[1],inactive
same,Potency,[2],inactive
same,Potency,[3],inactive
H-DPPDPDRFYGMM-NH2,Potency,[1],inactive
same,Potency,[2],inactive
same,Potency,[3],inactive
CC(C)=CCC/C(C)=C/CO[C@@H]1O[C@H](CO[C@@H]2O[C@@H](CO)[C@H](O)[C@H]2O)[C@@H](O)[C@H](O)[C@H]1O,Potency,[1],inactive
same,Potency,[2],inactive
same,Potency,[3],inactive
CC(=C\C(C)O)/C=C(\C)C(=O)CC1CC(CC(N)=O)CC(=O)O1 (stereo unspecified),Potency,[1],inactive
same,Potency,[2],inactive
same,Potency,[3],inactive
O=C(C[C@@H]1C(C(=O)O)=CO[C@@H](O[C@@H]2O[C@H](CO)[C@@H](O)[C@H](O)[C@H]2O)/C1=C\CO)OCCc1ccc(O)c(O)c1,Potency,[1],inactive
same,Potency,[2],inactive
same,Potency,[3],inactive
Cn1cc(Nc2cnccc2C(=O)O)c2cccnc21,Potency,[1],inactive
same,Potency,[2],inactive
same,Potency,[3],inactive
CC(O)C(O)/C=C/C=C/C(=O)O[C@@H]1C=C(C(=O)O)[C@](O)(CO)[C@@]2(C)CCCC(C)(C)[C@H]12 (stereo partly specified),Potency,[1],inactive
same,Potency,[2],inactive
same,Potency,[3],inactive
CC1=CCC[C@@H]2[C@](CCc3ccoc3)(C(=O)O)[C@H](C)CC[C@@]12C,Potency,[1],inactive
same,Potency,[2],inactive
same,Potency,[3],inactive
C[C@@H]1O[C@@H](O[C@H]2[C@@H]3C=CO[C@@H](O[C@@H]4O[C@H](CO)[C@@H](O)[C@H](O)[C@H]4O)[C@@H]3[C@@]3(CO)O[C@@H]23)[C@H](O)[C@H](OC(=O)/C=C/c2ccc(O)cc2)[C@H]1OC(=O)/C=C/c1ccc(O)cc1,Potency,[1],inactive
same,Potency,[2],inactive
same,Potency,[3],inactive
O=C(OC1C=C(CO)C2C(OC3OC(CO)C(O)C(O)C3O)OC=CC12O)c1ccc(O)cc1 (stereo unspecified),Potency,[1],inactive
same,Potency,[2],inactive
same,Potency,[3],inactive
C/C=C(/C)C(=O)OC1C2OC2C2(CO2)C2C3OC(=O)C(C)C3CCC12C (stereo unspecified),Potency,[1],inactive
same,Potency,[2],inactive
same,Potency,[3],inactive
C[C@@H]1C[C@@H](O)[C@@]23CO[C@]2(CO)CCC[C@@H]3[C@@]12C[C@@H](c1ccoc1)OC2=O,Potency,[1],inactive
same,Potency,[2],inactive
same,Potency,[3],inactive
CC(C)C1CCC(C(=O)N[C@@H](Cc2ccccc2)C(=O)O)CC1 (stereo partly specified),Potency,[1],inactive
same,Potency,[2],inactive
same,Potency,[3],inactive
C/C=C(\C)C(=O)OCC1OC(OC2OC(CO)C(O)C(O)C2O)C(O)C(O)C1O (stereo unspecified),Potency,[1],inactive
same,Potency,[2],inactive
same,Potency,[3],inactive
CC1CC=C2C1CC1(O)C(=O)CC2(C)C1(C)CO (stereo unspecified),Potency,[1],inactive
same,Potency,[2],inactive
same,Potency,[3],inactive
C/C=C(\C)C(=O)OCC1OC(OCC2OC(OC3(CO)OC(CO)C(O)C3O)C(O)C(O)C2O)C(O)C(O)C1O (stereo unspecified),Potency,[1],inactive
same,Potency,[2],inactive
same,Potency,[3],inactive
C=C1CCC2(OC1)OC1CC3C4CC=C5CC(O)CC(O[C@@H]6OC[C@H](OC(=O)C(O)C(C)CC)[C@H](O)[C@H]6O[C@@H]6O[C@@H](C)[C@H](O)[C@@H](O)[C@H]6O)C5(C)C4CCC3(C)C1C2C (stereo partly specified),Potency,[1],inactive
same,"activity change, negative = viability loss",[2],-3.21% [at 9.23 µM]
same,"activity change, negative = cell killing",[3],-9.66% [at 9.23 µM]
C[C@@H]1O[C@@H](OC2C(CO)OC(OCC3OC(OC(=O)[C@]45CCC(C)(C)CC4C4=CCC6[C@@]7(C)CC[C@@H](O)[C@](C)(C(=O)O)C7CC[C@@]6(C)[C@]4(C)CC5)C(O)C(O)C3O)C(O)C2O)[C@H](O)[C@H](O)[C@H]1O (stereo partly specified),Potency,[1],inactive
same,"activity change, negative = viability loss",[2],0.361% [at 9.23 µM]
same,outcome,[3],inactive [at 9.23 µM]
CC(NC(=O)c1ccccc1N)C(=O)O (stereo unspecified),Potency,[1],inactive
same,Potency,[2],inactive
same,Potency,[3],inactive
COc1ccc(O[C@@H]2O[C@H](CO)[C@@H](O)[C@H](O)[C@H]2O)cc1OC,Potency,[1],inactive
same,Potency,[2],inactive
same,Potency,[3],inactive
O=C(/C=C/N1C[C@@H]2C[C@@H]1CN2c1ccccn1)c1ccccc1O,Potency,[1],inactive
same,Potency,[2],inactive
same,Potency,[3],inactive
O=C1C[C@@]2(C(=O)N1)C(=O)N(Cc1ccc(Br)cc1F)C(=O)c1cccn12,Potency,[1],inactive
same,Potency,[2],inactive
same,Potency,[3],inactive
COC(=O)C1=CO[C@@H](O[C@@H]2O[C@H](CO)[C@@H](O)[C@H](O)[C@H]2O)[C@@H]2[C@@H](C(=O)O)CC[C@H]12,Potency,[1],inactive
same,Potency,[2],inactive
same,Potency,[3],inactive
C=C1CCC2C(C)(C)CCC[C@]2(C)[C@H]1CC/C(C)=C/C(=O)O (stereo partly specified),Potency,[1],inactive
same,Potency,[2],inactive
same,Potency,[3],inactive
C=C(C)C1CCC2(C(=O)OC3OC(COC4OC(CO)C(O)C(O)C4O)C(OC4OC(C)C(O)C(O)C4O)C(O)C3O)CCC3(C(=O)O)C(CCC4C5(C)CCC(=O)C(C)(C)C5CCC43C)C12 (stereo unspecified),Potency,[1],inactive
same,outcome,[2],inactive [at 9.23 µM]
same,outcome,[3],inactive [at 9.23 µM]
